# Data from PubChem BioAssay.
# Several values for one entry are separate records, joined by “and”; a condition that tells them apart may be missing. Equal entries are not always repeated. More than one record can exist for a structure, and the calls need not agree. Activity calls are given as the source filed them. Unless noted, no stated cut-off is given here; in the data, active means inhibition above about 80%; inactive means the rest.
# Legend:
# [1] = LFS_MB_P medulloblastoma growth inhibition, cell-based, chromothripsis tumors, cisplatin or BGB combos (AID 1671449); details: LFS_MB_P medulloblastoma cells;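 further: cells exposed for 96 hours; 0% = vehicle DMSO and 100% = killing by high DMSO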
# [2] = HDN33 neuroblastoma growth inhibition, cell-based, chromothripsis tumors, cisplatin or BGB combos (AID 1671450); details: HDN33 neuroblastoma cells, stronger effect = higher value;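 further: cells exposed to compound for four days; 0% = vehicle DMSO and 100% = cell killing by high DMSO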
# [3] = ICB984 medulloblastoma cell growth inhibition, synergistic combos for chromothripsis tumors, cisplatin or BGB combos (AID 1671451; call rule not given here;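 further: cells exposed for 96 hours before readout; 0% = vehicle DMSO and 100% = killing by high DMSO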); details: ICB984 medulloblastoma cells, drug combinations, stronger effect = higher value
# [4] = LFS_MB_1R medulloblastoma cell growth inhibition, synergistic combos for chromothripsis tumors, cisplatin or BGB combos (AID 1671452); details: LFS_MB_1R medulloblastoma cells, stronger effect = higher value;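 further: cells exposed for 96 hours before readout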
# [5] = HTB85 osteosarcoma cell growth inhibition, synergistic combos for chromothripsis tumors, BGB or cisplatin IC20 combos (AID 1671453); details: HTB85 osteosarcoma cells, drug combinations, stronger effect = higher value;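 further: cells exposed for 96 hours before readout; 0% = vehicle DMSO and 100% = high DMSO killing control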
# [6] = CRL2098 osteosarcoma cell growth inhibition, synergistic combos for chromothripsis tumors, BGB or cisplatin IC20 combos (AID 1671454); details: CRL2098 osteosarcoma cells, drug combinations, stronger effect = higher value;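 further: cells exposed for 96 h before readout; 0% = vehicle DMSO and 100% = killing by high DMSO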
# [7] = HD-MB03 medulloblastoma cell growth inhibition, synergistic combos for chromothripsis tumors, BGB or cisplatin IC20 combos (AID 1671455; in the data active means inhibition above about 83%;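 further: 0% = vehicle DMSO and 100% = high DMSO as cytotoxic control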); details: HD-MB03 medulloblastoma cells, stronger effect = higher value
# [8] = UWB1.289 ovarian carcinoma cell growth inhibition, synergistic combos for chromothripsis tumors, BGB or cisplatin combos (AID 1671456); details: UWB1.289 ovarian carcinoma cells, stronger effect = higher value;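 further: cells exposed to compound for four days; 0% = vehicle DMSO and 100% = killing by high DMSO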
# [9] = LFS_MB_2R medulloblastoma cell growth inhibition, synergistic combos for chromothripsis tumors, cisplatin combos (AID 1671457); details: LFS_MB_2R medulloblastoma cells, stronger effect = higher value;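 further: cells exposed to compound for four days before readout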
# [10] = MDA-MB-436 breast carcinoma cell growth inhibition, synergistic combos for chromothripsis tumors, BGB or cisplatin combos (AID 1671458; call rule not given here;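 further: cells exposed for 96 hours; 0% = vehicle DMSO and 100% = killing by high DMSO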); details: MDA-MB-436 breast carcinoma growth inhibition, drug combinations, stronger effect = higher value
# [11] = UWB1.289_BRCA1 ovarian cancer growth, cell-based, BGB or cisplatin combinations (AID 1671459); details: UWB1.289 BRCA1 ovarian carcinoma, drug combinations, stronger effect = higher value
# [12] = human astrocyte viability loss, single and combined drugs, cytotoxicity control for chromothriptic childhood tumor combination screen, cell-based, BGB or cisplatin IC20 combos (AID 1671460); details: Human astrocytes, drug combinations, stronger effect = higher value;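 further: cells exposed to compounds for 96 hours before viability readout; 0% = vehicle and 100% = killing control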
# [13] = growth inhibition of BT084 medulloblastoma cells, cell-based, ICGC_MB145, cisplatin and BGB IC40 combos (AID 1671461); details: drug combinations, stronger effect = higher value;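 further: cells exposed to drugs for 96 hours; 0% = vehicle DMSO and 100% = high DMSO full killing control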
# [14] = growth inhibition of RCMB18 medulloblastoma cells, cell-based, cisplatin and BGB IC40 combos (AID 1671462); details: stronger effect = higher value;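 further: cells exposed to compound for four days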
# [15] = growth inhibition of CRL1545 osteosarcoma cells, cell-based, cisplatin and BGB IC20 combos (AID 1671464); details: stronger effect = higher value;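 further: cells exposed to compound for 96 hours before readout; 0% = vehicle DMSO and 100% = high DMSO killing control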
# [16] = circadian clock period modulators, cell-based, LOPAC library, luminescence reporter (AID 2774; call rule not given here;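 further: values are relative to mean of DMSO wells on each plate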); details: circadian reporter cells, at 7 µM, actives lie on both sides
# [17] = at 0.5 µM, stronger effect = higher value
# [18] = measured here: combination with BGB IC20, at 0.005 µM
# [19] = measured here: combination with BGB IC40, at 0.005 µM
# [20] = measured here: combination with BGB IC40, at 0.05 µM
# [21] = measured here: combination with cisplatin, at 0.5 µM, stronger effect = higher value
# [22] = measured here: combination with cisplatin, at 5 µM, stronger effect = higher value
# [23] = measured here: with BGB IC20 combination, at 0.5 µM
# [24] = measured here: with cisplatin IC20 combination, at 0.5 µM
# [25] = measured here: 5 uM single agent, at 5 µM
# [26] = measured here: combination with cisplatin, at 0.5 µM
# [27] = measured here: combination with cisplatin, at 5 µM
# [28] = measured here: with BGB IC20, at 0.5 µM
# [29] = measured here: with BGB IC20, at 5 µM
# [30] = measured here: with cisplatin IC20, at 0.5 µM
# [31] = measured here: with cisplatin IC20, at 5 µM
# [32] = measured here: combination with BGB at IC20, at 0.5 µM
# [33] = measured here: combination with cisplatin at IC20, at 0.5 µM
# [34] = measured here: combo with BGB at IC20, at 0.5 µM
# [35] = measured here: combo with cisplatin at IC20, at 0.5 µM
# [36] = measured here: inhibition with BGB combination, at 0.05 µM
# [37] = measured here: inhibition with cisplatin combination, at 0.05 µM
# [38] = measured here: BGB combination, at 0.5 µM
# [39] = measured here: BGB combination, at 5 µM
# [40] = measured here: cisplatin combination, at 0.5 µM
# [41] = measured here: cisplatin combination, at 5 µM
# [42] = BGB combination, concentration series, at 5 µM
# [43] = cisplatin combination, concentration series, at 5 µM
# [44] = measured here: combo with BGB IC20, at 0.5 µM
# [45] = measured here: combo with cisplatin IC20, at 0.5 µM
# [46] = cisplatin combination, at 0.5 µM
# [47] = measured here: BGB IC40 combination 0.05 uM, at 0.05 µM
# [48] = measured here: BGB IC40 combination, at 0.05 µM
smiles,measurement,setting,value
CCC1(O)C(=O)OCc2c1cc1n(c2=O)Cc2cc3ccccc3nc2-1 (stereo not drawn),inhibition,[1]; [17],88.2% (active) and 9.86% (inactive)
same,inhibition,[1]; [18],-1.21% and 5.58%
same,inhibition,[1]; [19],-28.3% and -33.2%
same,inhibition,[1]; [20],-15.4% and -14.9%
same,inhibition,[1]; [21],109% and 46.9%
same,inhibition,[1]; [22],81.5% and 87.5%
same,inhibition,"[2]; BGB combo, at 5 µM",91.9% and 99.2%
same,inhibition,[2]; at 0.5 µM,76.6% (inactive) and 90.4% (active)
same,inhibition,"[2]; cisplatin combo, at 5 µM",89.8% and 99.4%
same,inhibition,[2]; [23],83.3% and 91.4%
same,inhibition,[2]; [24],71% and 86.5%
same,inhibition,"[2]; single agent, at 5 µM",93% and 99%
same,inhibition,"[3]; BGB IC20 combo, at 0.005 µM",-14.4% and -0.816%
same,inhibition,"[3]; BGB IC40 combo, at 0.005 µM",10.1% and 28.9%
same,inhibition,"[3]; BGB IC40 combo, at 0.05 µM",90.9% and 90.2%
same,inhibition,[3]; at 0.5 µM,0.67% (inactive) and -18.7% (inactive)
same,inhibition,"[3]; cisplatin combo, at 0.05 µM",90.9% and 89.8%
same,inhibition,"[3]; cisplatin combo, at 0.5 µM",8.68% and -15.9%
same,inhibition,"[3]; cisplatin combo, at 5 µM",-16.2% and -24.5%
same,inhibition,[3]; [25],-7.75% and -12.5%
same,inhibition,[4]; at 0.5 µM,18.3% (inactive) and 58.5% (inactive)
same,inhibition,[4]; [20],-2.41% and -26.5%
same,inhibition,[4]; [26],67.3% and 77.9%
same,inhibition,[4]; [27],84.7% and 77.9%
same,inhibition,[5]; at 0.5 µM,87% (active) and 98.3% (active)
same,inhibition,[5]; [28],83.6% and 98.1%
same,inhibition,[5]; [29],99.4% and 98.2%
same,inhibition,[5]; [30],89.5% and 97.8%
same,inhibition,[5]; [31],99.8% and 99.6%
same,inhibition,"[5]; single agent, at 5 µM",99.8%
same,inhibition,[6]; at 0.5 µM,61.8% (inactive) and 62.7% (inactive)
same,inhibition,[6]; [32],62.5% and 76.9%
same,inhibition,[6]; [33],58% and 56.3%
same,inhibition,[7]; at 0.5 µM,97.5% (active) and 99.2% (active)
same,inhibition,[7]; [34],96.5% and 99.2%
same,inhibition,[7]; [35],97.2% and 99.2%
same,inhibition,[8]; at 0.5 µM,66.6% (inactive) and 83.3% (active)
same,inhibition,[8]; [36],12.6% and 11.7%
same,inhibition,[8]; [37],11.3% and 20.8%
same,inhibition,[9]; at 0.5 µM,7.34% (inactive) and -4.41% (inactive)
same,inhibition,[9]; [26],19% and 21%
same,inhibition,[9]; [27],76.3% and 69.2%
same,inhibition,[10]; at 0.5 µM,54.1% (inactive) and 72% (inactive)
same,inhibition,[10]; [38],51.4% and 63.7%
same,inhibition,[10]; [39],74.8% and 70.3%
same,inhibition,[10]; [40],45.3% and 73.5%
same,inhibition,[10]; [41],82.3% and 82.8%
same,inhibition,[11]; [42],99.4% and 98.3%
same,inhibition,[11]; at 0.5 µM,67.6% (inactive) and 90.7% (active)
same,inhibition,[11]; [43],118% and 106%
same,inhibition,[12]; at 0.5 µM,60.8% (inactive) and 77.6% (inactive)
same,inhibition,[12]; [44],60.1% and 81.6%
same,inhibition,[12]; [45],47.8% and 70.6%
same,inhibition,[13]; at 0.5 µM,14.3% (inactive) and 17% (inactive)
same,inhibition,[13]; [46],23.6% and 35.1%
same,inhibition,"[13]; cisplatin combination, at 5 µM",44.9% and 40.2%
same,inhibition,[13]; [47],23.9% and 38.2%
same,inhibition,"[13]; single agent, at 5 µM",-2.08% and -14.2%
same,inhibition,[14]; at 0.5 µM,7.46% (inactive) and 14.2% (inactive)
same,inhibition,"[14]; cisplatin combo, at 5 µM",72.3% and 80.4%
same,inhibition,[14]; [48],5.45% and -12%
same,inhibition,[14]; [26],49.2% and 53.3%
same,inhibition,"[14]; single agent, at 5 µM",23.3% and 47.8%
same,inhibition,[15]; at 0.5 µM,54% (inactive) and 96.2% (active)
same,inhibition,[15]; [23],77.9% and 98.4%
same,inhibition,[15]; [24],42.1% and 95.1%
same,inhibition,"[15]; single agent, at 0.05 µM",32% and 28.6%
same,inhibition,"[15]; single agent, at 5 µM",99.8% and 99.9%
CC[C@@H]1/C=C/C=C/C[C@H](C)[C@@H](O)[C@](C)(O)C(=O)[C@H](C)[C@@H](O)[C@H](C)C(=O)[C@H](C)[C@@H](O)[C@H](C)/C=C/C(=O)O[C@H]2[C@@H](C)[C@@H](CC1)O[C@@]1(CC[C@@H](C)[C@@H](CC(C)O)O1)[C@@H]2C (stereo partly drawn),period change,[16],-1.77 h (inactive)
CN1C[C@@H](CS(=O)(=O)N(C)C)C[C@@H]2c3cccc4c3c(cn4C)C[C@H]21,period change,[16],-0.105 h (inactive)
O=P(O)(NCCCl)NCCCl,inhibition,[1]; [17],-22.2% (inactive)
same,inhibition,[1]; [18],-18.1%
same,inhibition,[1]; [19],-19.6%
same,inhibition,[1]; [20],-1.01%
same,inhibition,[1]; [21],-31.9%
same,inhibition,[1]; [22],-32.1%
same,inhibition,"[2]; BGB combo, at 5 µM",-3.04%
same,inhibition,[2]; at 0.5 µM,-31.2% (inactive)
same,inhibition,"[2]; cisplatin combo, at 5 µM",-23.7%
same,inhibition,[2]; [23],-28%
same,inhibition,[2]; [24],-30.2%
same,inhibition,"[2]; single agent, at 5 µM",-43.4%
same,inhibition,"[3]; BGB IC20 combo, at 0.005 µM",-17.4%
same,inhibition,"[3]; BGB IC40 combo, at 0.005 µM",-58.7%
same,inhibition,"[3]; BGB IC40 combo, at 0.05 µM",-40.4%
same,inhibition,[3]; at 0.5 µM,-24.2% (inactive)
same,inhibition,"[3]; cisplatin combo, at 0.05 µM",-45.9%
same,inhibition,"[3]; cisplatin combo, at 0.5 µM",-25.8%
same,inhibition,"[3]; cisplatin combo, at 5 µM",-10.7%
same,inhibition,[3]; [25],3.71%
same,inhibition,[4]; at 0.5 µM,-40.6% (inactive)
same,inhibition,[4]; [20],-43.7%
same,inhibition,[4]; [26],-71.6%
same,inhibition,[4]; [27],-97.5%
same,inhibition,[5]; at 0.5 µM,-29.6% (inactive)
same,inhibition,[5]; [28],-31.2%
same,inhibition,[5]; [29],0.766%
same,inhibition,[5]; [30],-42.4%
same,inhibition,[5]; [31],5.56%
same,inhibition,"[5]; single agent, at 5 µM",-6.89%
same,inhibition,[6]; at 0.5 µM,-58.4% (inactive)
same,inhibition,[6]; [32],-43.5%
same,inhibition,[6]; [33],-12.2%
same,inhibition,[7]; at 0.5 µM,-20.7% (inactive)
same,inhibition,[7]; [34],-26.7%
same,inhibition,[7]; [35],-18.9%
same,inhibition,[8]; at 0.5 µM,-15.1% (inactive)
same,inhibition,[8]; [36],-6.88%
same,inhibition,[8]; [37],-8.03%
same,inhibition,[9]; at 0.5 µM,-16.7% (inactive)
same,inhibition,[9]; [26],-19.3%
same,inhibition,[9]; [27],-26.8%
same,inhibition,[10]; at 0.5 µM,-14.5% (inactive)
same,inhibition,[10]; [38],-12.5%
same,inhibition,[10]; [39],-5.62%
same,inhibition,[10]; [40],-16%
same,inhibition,[10]; [41],-15.6%
same,inhibition,[11]; [42],-1.33%
same,inhibition,[11]; at 0.5 µM,-15.6% (inactive)
same,inhibition,[11]; [43],-23%
same,inhibition,[12]; at 0.5 µM,-6.45% (inactive)
same,inhibition,[12]; [44],-2.47%
same,inhibition,[12]; [45],-6.44%
same,inhibition,[13]; at 0.5 µM,-3.8% (inactive)
same,inhibition,[13]; [46],2.29%
same,inhibition,"[13]; cisplatin combination, at 5 µM",-12.8%
same,inhibition,[13]; [47],-21.5%
same,inhibition,"[13]; single agent, at 5 µM",-15.7%
same,inhibition,[14]; at 0.5 µM,-17.3% (inactive)
same,inhibition,"[14]; cisplatin combo, at 5 µM",5.67%
same,inhibition,[14]; [48],-4.66%
same,inhibition,[14]; [26],-18.6%
same,inhibition,"[14]; single agent, at 5 µM",-40.3%
same,inhibition,[15]; at 0.5 µM,-42.1% (inactive)
same,inhibition,[15]; [23],-36.5%
same,inhibition,[15]; [24],-44.9%
same,inhibition,"[15]; single agent, at 0.05 µM",-55%
same,inhibition,"[15]; single agent, at 5 µM",-25.3%
